Measured values published in the OligoGym collection.

Each sequence was assayed against SLC29A3 (assay: pooled miR-30 sensor sort-seq; sequence = guide strand). Details: shRNA.
Note: reference of the scale not given here.

| Sequence | sensor-assay potency score (higher = more potent) |
| --- | --- |
| TTGAACATCCAGTACTCCTTGG | -0.255 |
| TTGCTTGCATCTCGCTGTCAGC | -1.44 |
| TTGACATGTTGTAAACAGGAAC | -1.02 |

Each sequence was assayed against SLC2A14 in the same assay as above. Details: shRNA.

| Sequence | sensor-assay potency score (higher = more potent) |
| --- | --- |
| TTCGTGAGCAGCACCTCAGAGG | -0.817 |
| TAGTGATTCTTTAATAACAAAG | -1.67 |
| TCAGCATTTCAACTGACTCAGC | -0.914 |
| TTATGATCGTCTCAGGAGCATT | -1.97 |
| TTTATGATCGTCTCAGGAGCAT | -0.333 |
| TCCCAGATCTATCTGCACCGTG | -0.88 |
| TTAACAAAGAGTCCGACGGAAA | -1.6 |
| TGATTCTTTAATAACAAAGAAA | -1.69 |
| ATAAATTCCTTTATGATCGTCT | 0.823 |
| AATTCCAATAACTATGCCCAGC | -1.73 |
| TAAATAGTAAGCAGCAGAGGGG | -1.17 |
| TTACACAGTCCCATAAGGCAGC | -0.403 |
